Our source for the binding signal values is paper PMC7862700, “An all-to-all approach to the identification of sequence-specific readers for epigenetic DNA modifications on cytosine”.

Chain of ETV1 (P50549 whole entry, the tested form may be a part): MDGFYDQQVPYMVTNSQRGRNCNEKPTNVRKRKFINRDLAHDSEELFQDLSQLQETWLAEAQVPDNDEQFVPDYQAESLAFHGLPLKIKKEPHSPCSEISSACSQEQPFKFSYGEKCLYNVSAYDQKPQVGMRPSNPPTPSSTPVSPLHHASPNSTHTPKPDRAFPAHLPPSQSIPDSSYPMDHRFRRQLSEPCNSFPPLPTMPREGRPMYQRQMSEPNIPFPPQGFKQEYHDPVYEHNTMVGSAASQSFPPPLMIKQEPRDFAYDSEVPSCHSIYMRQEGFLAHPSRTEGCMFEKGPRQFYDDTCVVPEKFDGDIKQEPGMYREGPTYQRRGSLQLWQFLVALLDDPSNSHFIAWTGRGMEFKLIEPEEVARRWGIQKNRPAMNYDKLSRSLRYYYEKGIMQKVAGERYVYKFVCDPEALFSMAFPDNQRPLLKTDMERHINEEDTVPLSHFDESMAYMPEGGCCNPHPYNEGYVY

The experiment deals with ETV1 (Homo sapiens, UniProt P50549 1-477). Put plainly: DAPPL (digital affinity profiling via proximity ligation, sequencing); 10 mM Tris-HCl pH 7.5, 50 mM NaCl, 1 mM DTT, 4% glycerol, room temperature, 30 min; GST-TFs on glutathione beads, 16-mer random dsDNA library, 0.1% formaldehyde crosslink after washing; high values mean tight binding. Conditions: protein: recombinant; tags: N-terminal GST; dsDNA, one strand shown. The gist of the method:
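Beads coated with glutathione captured GST-fused human transcription factors that had been expressed in yeast, and the factors were then given DNA barcodes and pooled with a tag-only sample. The pools were incubated with 200 nmole of a random double-stranded 16-mer DNA library in Tris/NaCl/DTT/glycerol buffer for 30 min at room temperature, washed, crosslinked with 0.1% formaldehyde and proximity-ligated with BsaI/T4 ligase at 37 °C for 1 h. PCR amplification and Illumina NextSeq500 sequencing came last. Binding signal is each hexamer's read frequency for a factor divided by its frequency for the tag-only sample.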
Turning to GTATTC, the binding signal is 1.22 fold enrichment (6-mer frequency, TF over GST control).
Regarding CACTAT, the binding signal was 1.14 fold enrichment (6-mer frequency, TF over GST control).
Consider ATCATT, for which the binding signal was 1.06 fold enrichment (6-mer frequency, TF over GST control).
For CCTCAT, the binding signal was 1.37 fold enrichment (6-mer frequency, TF over GST control).
For ATATTC the value was 1.26 fold enrichment (6-mer frequency, TF over GST control); for CTCATC, 1.4 fold enrichment (6-mer frequency, TF over GST control).
For TTATTA the value was 1.11 fold enrichment (6-mer frequency, TF over GST control); for TTTCTT, 1.38 fold enrichment (6-mer frequency, TF over GST control); for TCTTCA, 1.28 fold enrichment (6-mer frequency, TF over GST control).
In the case of CATTAT, the binding signal was 1.32 fold enrichment (6-mer frequency, TF over GST control).
As to TGACTC, the binding signal was 1.33 fold enrichment (6-mer frequency, TF over GST control).
For AAATTA the value was 1.2 fold enrichment (6-mer frequency, TF over GST control).
On to CCTGAA, for which the binding signal is 1.38 fold enrichment (6-mer frequency, TF over GST control).
Consider TCCGGA, for which the binding signal was 2.75 fold enrichment (6-mer frequency, TF over GST control).
As for AATTCT, the binding signal is 1.32 fold enrichment (6-mer frequency, TF over GST control).
CTTTAA: the binding signal is 1.3 fold enrichment (6-mer frequency, TF over GST control).
Take TCGAAT: the binding signal was 1 fold enrichment (6-mer frequency, TF over GST control).
For TGACAA, the binding signal was 1.25 fold enrichment (6-mer frequency, TF over GST control).
For the sequence TCCCGC, the binding signal is 1.5 fold enrichment (6-mer frequency, TF over GST control).
With TATCAG, the binding signal was 1.14 fold enrichment (6-mer frequency, TF over GST control).
Consider ACTCCT, for which the binding signal is 1.41 fold enrichment (6-mer frequency, TF over GST control).
As for AATAGA, the binding signal is 1.07 fold enrichment (6-mer frequency, TF over GST control).
Turning to TATGGT, the binding signal is 1.27 fold enrichment (6-mer frequency, TF over GST control).
Turning to TAAGCT, the binding signal is 1.23 fold enrichment (6-mer frequency, TF over GST control).
As for AAATGC, the binding signal is 1.26 fold enrichment (6-mer frequency, TF over GST control).
TCTGTT: the binding signal was 1.41 fold enrichment (6-mer frequency, TF over GST control).
Turning to TCTCAT, the binding signal is 1.38 fold enrichment (6-mer frequency, TF over GST control).
For CCCACG the value was 1.06 fold enrichment (6-mer frequency, TF over GST control).
With TGCACT, the binding signal was 1.33 fold enrichment (6-mer frequency, TF over GST control).
TTCATC: the binding signal was 1.25 fold enrichment (6-mer frequency, TF over GST control).
For ATATTG the value was 1.32 fold enrichment (6-mer frequency, TF over GST control); for TGTTAC, 1.4 fold enrichment (6-mer frequency, TF over GST control).
TCCACT: the binding signal was 1.41 fold enrichment (6-mer frequency, TF over GST control).
With TTGTAG, the binding signal was 1.25 fold enrichment (6-mer frequency, TF over GST control).
For AGAAGC the value was 1.11 fold enrichment (6-mer frequency, TF over GST control); for CTTCTA, 1.49 fold enrichment (6-mer frequency, TF over GST control); for TCTATA, 1.08 fold enrichment (6-mer frequency, TF over GST control).
As for ATTCCA, the binding signal is 1.11 fold enrichment (6-mer frequency, TF over GST control).
As for TAAACA, the binding signal was 1.2 fold enrichment (6-mer frequency, TF over GST control).
The result for ACCCGC reads 1.27 fold enrichment (6-mer frequency, TF over GST control).
